Data taken from PubChem BioAssay AID1159580 (chemical genetic matrix, 2015).
Among all 5,500 compounds or so, about 2,000 (36%) were called active. Roughly 18% stayed inconclusive and do not appear here. No stated cut-off is given here; in the data, active means normalized growth mostly below about 0.91 (no sharp cut-off); inconclusive means no clear call, values can overlap the other calls; inactive means mostly above about 0.92. This is one part of the list.

Assay: chemical genetic growth profiling, strain panel (AID 1159580);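 further: tested at 20 µM; growth read once vehicle control cultures reached saturation at 30 °C; 1 = growth at the plate median or of vehicle wells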
Conditions: growth OD

Measured: normalized growth

CCN(CC)CCNc1ccc(CO)c2sc3ccccc3c(=O)c12
inactive: S. cerevisiae deletion strains, locus YJR075W, strain HOC1, stronger effect = lower value 0.979 | S. cerevisiae deletion strains, locus YKL009W, strain mrt4, stronger effect = lower value 0.993 | S. cerevisiae deletion strains, locus YKL068W, stronger effect = lower value 1 | S. cerevisiae deletion strains, locus YKL085W, strain MDH1 (second series), stronger effect = lower value 0.996 | S. cerevisiae deletion strains, locus YKL085W, strain MDH1, stronger effect = lower value 0.996 | S. cerevisiae deletion strains, locus YKL160W, strain elf1, stronger effect = lower value 1.01 | S. cerevisiae deletion strains, locus YKL190W, strain CNB1, stronger effect = lower value 1 | S. cerevisiae deletion strains, locus YKR001C, strain vps1, stronger effect = lower value 1 | S. cerevisiae deletion strains, locus YKR026C, strain gcn3, stronger effect = lower value 1.02 | S. cerevisiae deletion strains, locus YKR091W, strain srl3, stronger effect = lower value 1.01 | S. cerevisiae deletion strains, locus YLL001W, strain dnm1, stronger effect = lower value 1.01 | S. cerevisiae deletion strains, locus YLL026W, stronger effect = lower value 1.01 | S. cerevisiae deletion strains, locus YLL041C, strain sdh2, stronger effect = lower value 0.991 | S. cerevisiae deletion strains, locus YLR027C, strain aat2, stronger effect = lower value 1.01 | S. cerevisiae deletion strains, locus YLR039C, strain RIC1, stronger effect = lower value 1.01 | S. cerevisiae deletion strains, locus YLR058C, strain SHM2, stronger effect = lower value 0.998 | S. cerevisiae deletion strains, locus YLR102C, strain apc9, stronger effect = lower value 1.02 | S. cerevisiae deletion strains, locus YLR113W, strain HOG1, stronger effect = lower value 1.05 | S. cerevisiae deletion strains, locus YLR221C, strain rsa3, stronger effect = lower value 1.01 | S. cerevisiae deletion strains, locus YLR258W, strain gsy2, stronger effect = lower value 1.01 | S. cerevisiae deletion strains, locus YLR262C, strain YPT6 (second series), stronger effect = lower value 1 | S. cerevisiae deletion strains, locus YLR262C, strain YPT6, stronger effect = lower value 1.01 | S. cerevisiae deletion strains, locus YLR268W, strain sec22, stronger effect = lower value 0.947 | S. cerevisiae deletion strains, locus YLR320W, strain mms22, stronger effect = lower value 1.01 | S. cerevisiae deletion strains, locus YLR330W, strain CHS5, stronger effect = lower value 1.01 | S. cerevisiae deletion strains, locus YLR342W, strain FKS1 (second series), stronger effect = lower value 0.938 | S. cerevisiae deletion strains, locus YLR342W, strain FKS1, stronger effect = lower value 1 | S. cerevisiae deletion strains, locus YLR357W, strain rsc2, stronger effect = lower value 1.04 | S. cerevisiae deletion strains, locus YLR370C, strain arc18, stronger effect = lower value 1.01 | S. cerevisiae deletion strains, locus YLR371W, strain rom2, stronger effect = lower value 1.01 | S. cerevisiae deletion strains, locus YLR384C, strain iki3, stronger effect = lower value 1.01 | S. cerevisiae deletion strains, locus YLR418C, strain cdc73, stronger effect = lower value 0.919 | S. cerevisiae deletion strains, locus YML016C, strain PPZ1, stronger effect = lower value 0.996 | S. cerevisiae deletion strains, locus YML032C, strain rad52, stronger effect = lower value 0.948 | S. cerevisiae deletion strains, locus YML120C, strain ndi1, stronger effect = lower value 1.02 | S. cerevisiae deletion strains, locus YML124C, strain tub3, stronger effect = lower value 1.01 | S. cerevisiae deletion strains, locus YMR058W, strain fet3, stronger effect = lower value 0.998 | S. cerevisiae deletion strains, locus YMR078C, strain ctf18, stronger effect = lower value 1.01 | S. cerevisiae deletion strains, locus YMR125W, strain sto1, stronger effect = lower value 1 | S. cerevisiae deletion strains, locus YMR129W, stronger effect = lower value 1 | S. cerevisiae deletion strains, locus YMR205C, strain PFK2, stronger effect = lower value 0.997 | S. cerevisiae deletion strains, locus YMR223W, strain ubp8, stronger effect = lower value 0.994 | S. cerevisiae deletion strains, locus YMR231W, strain pep5, stronger effect = lower value 1.01 | S. cerevisiae deletion strains, locus YMR263W, strain SAP30, stronger effect = lower value 0.985 | S. cerevisiae deletion strains, locus YMR307W, strain GAS1, stronger effect = lower value 1.01 | S. cerevisiae deletion strains, locus YNL067W, strain RPL9B, stronger effect = lower value 0.973 | S. cerevisiae deletion strains, locus YNL071W, strain lat1, stronger effect = lower value 1.01 | S. cerevisiae deletion strains, locus YNL128W, strain TEP1, stronger effect = lower value 0.992 | S. cerevisiae deletion strains, locus YNL153C, strain GIM3, stronger effect = lower value 0.962 | S. cerevisiae deletion strains, locus YNL183C, strain NPR1, stronger effect = lower value 0.952 | S. cerevisiae deletion strains, locus YNL209W, strain ssb2, stronger effect = lower value 1.02 | S. cerevisiae deletion strains, locus YNL233W, strain BNI4, stronger effect = lower value 0.955 | S. cerevisiae deletion strains, locus YNL248C, strain rpa49, stronger effect = lower value 1 | S. cerevisiae deletion strains, locus YNL250W, strain rad50, stronger effect = lower value 1 | S. cerevisiae deletion strains, locus YNL271C, strain bni1, stronger effect = lower value 1.01 | S. cerevisiae deletion strains, locus YNL298W, strain CLA4, stronger effect = lower value 1.01 | S. cerevisiae deletion strains, locus YNL307C, strain MCK1, stronger effect = lower value 0.962 | S. cerevisiae deletion strains, locus YNL322C, strain KRE1 (second series), stronger effect = lower value 1.01 | S. cerevisiae deletion strains, locus YNL322C, strain KRE1, stronger effect = lower value 1.01 | S. cerevisiae deletion strains, locus YNR049C, strain mso1, stronger effect = lower value 1.01 | S. cerevisiae deletion strains, locus YNR052C, strain pop2, stronger effect = lower value 1.01 | S. cerevisiae deletion strains, locus YOL006C, strain TOP1, stronger effect = lower value 0.883 | S. cerevisiae deletion strains, locus YOL012C, strain htz1 0.879 | S. cerevisiae deletion strains, locus YOL147C, strain pex11, stronger effect = lower value 1.02 | S. cerevisiae deletion strains, locus YOR001W, strain rrp6, stronger effect = lower value 1 | S. cerevisiae deletion strains, locus YOR061W, strain CKA2, stronger effect = lower value 1 | S. cerevisiae deletion strains, locus YOR069W, strain VPS5, stronger effect = lower value 0.993 | S. cerevisiae deletion strains, locus YOR070C, strain gyp1, stronger effect = lower value 1 | S. cerevisiae deletion strains, locus YOR080W, strain dia2, stronger effect = lower value 1.01 | S. cerevisiae deletion strains, locus YOR083W, strain WHI5, stronger effect = lower value 1 | S. cerevisiae deletion strains, locus YOR106W, strain vam3, stronger effect = lower value 1.02 | S. cerevisiae deletion strains, locus YOR136W, strain idh2, stronger effect = lower value 1.01 | S. cerevisiae deletion strains, locus YOR144C, strain elg1, stronger effect = lower value 1 | S. cerevisiae deletion strains, locus YOR184W, strain ser1, stronger effect = lower value 0.995 | S. cerevisiae deletion strains, locus YOR231W, strain MKK1, stronger effect = lower value 1.04 | S. cerevisiae deletion strains, locus YOR265W, strain rbl2, stronger effect = lower value 1 | S. cerevisiae deletion strains, locus YOR270C, strain vph1, stronger effect = lower value 0.976 | S. cerevisiae deletion strains, locus YOR290C, strain snf2, stronger effect = lower value 1.01 | S. cerevisiae deletion strains, locus YOR316C, strain cot1, stronger effect = lower value 1.01 | S. cerevisiae deletion strains, locus YPL051W, strain arl3, stronger effect = lower value 0.997 | S. cerevisiae deletion strains, locus YPL055C, strain LGE1, stronger effect = lower value 0.954 | S. cerevisiae deletion strains, locus YPL078C, strain atp4, stronger effect = lower value 1.01 | S. cerevisiae deletion strains, locus YPL106C, strain sse1, stronger effect = lower value 1.02 | S. cerevisiae deletion strains, locus YPL240C, strain hsp82, stronger effect = lower value 1.01 | S. cerevisiae deletion strains, locus YPL241C, strain CIN2, stronger effect = lower value 1.02 | S. cerevisiae deletion strains, locus YPL256C, strain CLN2, stronger effect = lower value 1.01 | S. cerevisiae deletion strains, locus YPR119W, strain clb2, stronger effect = lower value 1.02 | S. cerevisiae deletion strains, locus YPR141C, strain kar3, stronger effect = lower value 1.02 | S. cerevisiae deletion strains, locus YPR163C, strain tif3, stronger effect = lower value 0.996 | S. cerevisiae deletion strains, locus YPR167C, strain met16, stronger effect = lower value 1.01 | S. cerevisiae deletion strains, strain wtn01, stronger effect = lower value 0.988 | S. cerevisiae strains, strain wild type, stronger effect = lower value 1.01
